Measurements as given in PubChem BioAssay (NCI).
The panel holds about 83,000 compounds, 20% with a hit somewhere; the sample as a whole holds those more often.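 Plates (96-well) were seeded with cells, treated with compound at one concentration, and incubated for 48 hours before percent growth was determined.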 A number with no mark means an inactive call. Calls of active or inactive are those of the source. How the source made its calls: active means growth percent below 10; inactive means the rest.

Each molecule was assayed on A498 renal (assay: NCI-60 one-dose screen, 48 h (100 = growth as untreated, 0 = no growth, -100 = all killed)). Settings: 10 µM unless noted.

| SMILES | growth |
| --- | --- |
| CC[C@H](CO)Nc1ccc2ncc(C#Cc3cncc(C(=O)Nc4ccc(CN5CCN(C)CC5)c(C(F)(F)F)c4)c3)n2n1 | -99.4% (active) |
| COc1cc(-c2nc(SCCC(C)C)nc(NNC(=O)c3ccncc3)c2C#N)cc(OC)c1OC | 41.9% |
| CCCCCc1ccc(S(=O)(=O)Nc2cc(-c3csc(NC(=O)CN4CCN(CCO)CC4)n3)ccc2OC)cc1 | 63.1% |
| CCCn1cnc2c(c1=N)C(c1ccc(OC)cc1)c1sc3c(CC)cccc3c1O2 (stereo not given) | -11.5% (active) |
| C#Cc1ccc(C(=O)NCc2ccc(/C=C/C(=O)c3nccn3C)cc2)cc1 | 38.1% |

These molecules were tested on CCRF-CEM leukemia in the same assay as above. Settings: 10 µM unless noted.

| SMILES | growth |
| --- | --- |
| NS(=O)(=O)c1ccc(Nc2nc(N/N=C/c3c[nH]c4ccccc34)nc(Nc3ccccc3)n2)cc1 | 12.9% |
| CCc1cccc2c3c(sc12)C(c1ccc(OC)cc1)C(C#N)=C(/N=C/c1ccc(Cl)cc1)O3 (stereo not given) | 16.3% |
| Cn1ccnc1C(=O)/C=C/c1ccc(CNC(=O)c2ccc(F)cc2)cc1 | 12.8% |
| N#Cc1cccc(NC(=O)c2cc(-c3ccc(F)cc3F)ccc2O)c1 | 20.1% |
| O=S(=O)(NCCCNc1nccc(-c2[nH]c(-c3ccccc3)nc2-c2ccc(Cl)c(O)c2)n1)c1cccc2ccccc12 | 20% |
| CC1(C)[C@@H](O)CC[C@]2(C)[C@H]3CC[C@@H]4[C@H]5[C@H](C(=O)/C=C\c6ccncc6)CC[C@]5(O)CC[C@@]4(C)[C@]3(C)CC[C@@H]12 | 8.75% (active) |
| O=C(CSc1nc2ccccc2c(=O)n1-c1ccccc1)Nc1ccc(-c2nc3ccc([N+](=O)[O-])cc3[nH]2)cc1 | 22.1% |
| Oc1cccc2ccc(-c3nnc(SCc4ccc(O)c5ncccc45)n3-c3ccccc3)nc12 | 11.6% |
| C=CCn1c(SCC(=O)Nc2ccc(C(=O)/C=C/c3ccc(C)cc3)cc2)nnc1-c1c[nH]c2ccccc12 | 83.1% |
| C[C@@H](Nc1c(C#N)cnc2ccc(-c3cnc(Cl)c(NS(C)(=O)=O)c3)cc12)c1ccccc1 | 2.97% (active) |
| CCN(CC)c1ccc(NC2=C(Cl)C(=O)c3nc(C)ccc3C2=O)cc1 | 0.0595% (active) |
| C#Cc1nc(C(=O)NCCC(=O)Nc2ccc(NC(=O)c3ccc(/C=C/C(=O)c4nccn4C)cc3)cc2)cs1 | -21.2% (active) |
| CCN(CC)CCn1c2ccc(O)cc2c2sc3cc(OC)ccc3c(=O)c21 | 21.8% |
| CC1(C)CC[C@]2(C(=O)N3CCOCC3)CC[C@]3(C)C(=CC[C@@H]4[C@@]5(C)C/C(=C/c6ccccn6)C(=O)C(C)(C)[C@@H]5CC[C@]43C)[C@@H]2C1 | 44.5% |
| Cc1nc(-c2ccccc2O)ccc1C(=O)N=Nc1c(O)[nH]c2ccc(Br)cc12 | 86.1% |
| O=C(CCn1c[n+](CC(=O)c2ccc(-c3ccccc3)cc2)c2ccccc21)Nc1cccc2cccnc12 | 36.1% |
| COC(=O)c1[nH]nc2c1C1(C(=O)c3cccc4cccc1c34)C(C#N)=C(N)O2 (stereo not given) | 106% |
| N=c1c2cc(-c3ccccc3)oc2ncn1/N=C/c1ccc(Cl)cc1 | 71.2% |

| SMILES | growth |
| --- | --- |
| Cc1ccc(-n2c(/C=C3\C(=O)Nc4ccccc43)ccc2CO)cc1 | 54.9% |
| CC(=O)N(C)C1CCc2c(sc(NC(=O)c3ccc(C(C)(C)C)cc3)c2C(N)=O)C1 (stereo not given) | 69.3% |
| CC1(C)[C@@H](O)CC[C@]2(C)[C@H]3CC[C@@H]4[C@H]5[C@H](C(=O)/C=C\c6ccc([N+](=O)[O-])cc6)CC[C@]5(O)CC[C@@]4(C)[C@]3(C)CC[C@@H]12 | 12% |
| COc1ccc(N2CCN(C3=C(Cl)C(=O)C(C)=C(C)C3=O)CC2)cc1 | 26.1% |
| CN1CCN(c2ccc(/C=N/Nc3nc4ccccc4c(=O)n3-c3ccccc3)cc2)CC1 | 105% |
| COc1cc(-c2nc3sccn3c2-c2ccnc(S(C)(=O)=O)n2)ccc1F | 92.1% |
| Cc1ccc2c(c1)Oc1nc(N)c(C#N)c(N)c1C2Sc1ccc(F)cc1 (stereo not given) | -21.1% (active) |
| CCCn1cnc2c(c1=N)C(c1ccc(F)cc1)c1sc3c(C)cccc3c1O2 (stereo not given) | -3.84% (active) |
| COc1ccc(Cn2cc3c(c2-c2cc(OC)c(OC)c(OC)c2)CCc2c(CN4CCCC4)noc2-3)cc1 | 16.3% |
| CC1=N[C@@H]2CN(C(=O)OC(C)(C)C)C[C@@H]2n2c1cc1ccccc1c2=O | 105% |
| COc1cc(OC)cc(C(=O)Nc2cccc(C#Cc3cccc4[nH]nc(N)c34)c2)c1 | 13% |
| COc1ccccc1-n1cc(C#N)c(N)c1C(=O)c1ccc(Br)cc1 | 68.3% |
| CS(=O)(=O)Nc1cc(-c2ccc3ncc(C#N)c(NCc4cccc(F)c4)c3c2)cnc1Cl | 15.1% |
| CC[C@H](CO)Nc1ccc2ncc(C#Cc3cncc(C(=O)Nc4ccc(CN5CCN(C)CC5)c(C(F)(F)F)c4)c3)n2n1 | 1.55% (active) |
| COc1cc(-c2nc(SCCC(C)C)nc(NNC(=O)c3ccncc3)c2C#N)cc(OC)c1OC | 95.8% |
| CCCCCc1ccc(S(=O)(=O)Nc2cc(-c3csc(NC(=O)CN4CCN(CCO)CC4)n3)ccc2OC)cc1 | 4.78% (active) |
| CCCn1cnc2c(c1=N)C(c1ccc(OC)cc1)c1sc3c(CC)cccc3c1O2 (stereo not given) | 4.77% (active) |
